The whole screen tested about 320,000 compounds, of which about 22,000 (6.9%) were called active. Another 27% or so got no clear call; they are omitted. For the sample, actives were picked, then their nearest neighbours and some compounds at random. A number with no mark means an inactive call. The call rests on the fitted dose curve; in most records, active means well fitted inhibition curve with a large enough effect; inconclusive means small, poorly fitted or top-dose-only effect, or another doubt; inactive means no such curve, though single readings can be large or run the other way.
Test: Primary qHTS for delayed death inhibitors of the malarial parasite plastid, 96 hour incubation
Details: P. falciparum luciferase reporter growth; series mostly up to 28.7 µM; activity change, negative = inhibition: at the top concentration
Excerpt: The goal of this screen is to discover new antimalarial compounds that act by inhibiting the development of the apicoplast in the malarial parasite Plasmodium falciparum. The biochemical processes that make this organelle essential for erythrocytic stage parasites are not well understood. However, antibiotics such as azithromycin and tetracycline, which target the apicoplast translational machinery, have a potent antimalarial effect.
We have developed a cell-based assay that measures parasite growth based on the expression of an integrated copy of a firefly luciferase reporter. To detect small molecules that cause this "delayed death" phenotype, erythrocytes infected with the luciferase-expressing parasites were incubated with compounds for either one or two generations, corresponding to 48 and 96 hours, respectively. Compounds that inhibit parasite growth in the second generation, but not the first, should be enriched in antimalarials that target the apicoplast. Growth inhibition is detected by a decrease in luciferase activity.
Assay Provider: David Fidock and Eric Ekland, Columbia University
Keywords: NIH Roadmap, MLPCN, MLI, MLSMR, qHTS, NCGC, qHTS, malaria, luciferase, viability
Four microliters of infected erythrocytes (2% hematocrit, 0.05% parasitemia final concentration) in culture medium were dispensed and the plates incubated for 96 hours at 37 C in 5% CO2. Two microliters of luciferase detection reagent was added and luminescence was detected by a ViewLux (PerkinElmer) reader.
On the % scale 0 is the no-effect control and ±100 the full control effect; potency means the concentration at half of the fitted maximal effect.

Structure (SMILES)	activity change, negative = inhibition	Potency
Cc1ccc(OCC(=O)Nc2ccc(N3CCN(C(=O)c4ccco4)CC3)cc2)c(C)c1	124%	
CN(NS(=O)(=O)c1cccs1)c1ncc(C(F)(F)F)cc1Cl	35%	
COc1ccccc1OCCOc1ccc(/C=C2\C(=N)N3N=C(C)SC3=NC2=O)cc1	21.5%	
C=CCN1C(=O)c2ccc(C(=O)N3CCC(C(=O)OCC)CC3)cc2C1=O	61.5%	
C=CCN1CC(C)/C(=N\O)CC1C (stereo not given)	31.3%	
O=C(CSc1nnc(SCc2ccc(F)cc2)s1)Nc1ccc(C(=O)O)cc1	175%	
C[C@H](NC(=O)c1ccccc1)C(=O)OCC(=O)c1c[nH]c2ccccc12	22.5%	
CC1CC(C)CN(C(=O)CCNC(=O)Cn2cnc3ccccc3c2=O)C1 (stereo not given)	-3.35%	
O=C(NCc1ccc2c(c1)OCO2)c1ccc(Cl)s1	20.2%	
O=C(Nc1ccccc1)c1ccc2c(c1)OCCCO2	1.97%	
CC(=O)c1ccc(OCC(O)CN2CCN(S(=O)(=O)c3cccc(Br)c3)CC2)cc1 (stereo not given)	-27.6%	
CC(c1ccccn1)N(C)C(=O)c1ccc2nc(Cc3cccc(Cl)c3)oc2c1 (stereo not given)	-1.98%	
CN(CCNC(=O)c1cc2c(-c3ccccc3F)nn(C)c2s1)C1CCCCC1	3.44%	
CCOc1cccc(-c2nn3c(-c4ccccn4)nnc3s2)c1		8.28 µM (active)
CSc1nnc(C2CCCN(CC(=O)Nc3ccccc3N3CCOCC3)C2)n1C(C)C (stereo not given)	-0.457%	
O=C(Nc1cccc(NC(=O)c2ccc(Br)cc2)c1)c1ccccc1	71.5%	
COc1ccc(C/C(C)=N/NC(=O)c2ccncc2)cc1	13.4%	
CCCCn1c(N)c(N(CCOC)C(=O)c2oc3ccc(OC)cc3c2C)c(=O)[nH]c1=O	0.114%	
Cc1ccc2c(c1)N(CC(=O)NCCCN1CCCCC1)C(=O)c1cccnc1O2		9.28 µM (active)
Cc1ccc(OCCOCCOc2ccc(Br)cc2/C=N\NC(=O)c2ccncc2)cc1		5.22 µM (active)
O=C(O)c1ccc(S(=O)(=O)N2CCOCC2)o1	32.6%	
Cn1c2c(c(=O)n(C)c1=O)[C@@H]1c3c(ccc4ccccc34)OC[C@@H]1CO2	43%	

Structure (SMILES)	activity change, negative = inhibition	Potency
CC1(C)O[C@@H]2[C@H](O1)[C@@H](CO)O[C@H]2n1c(N2CCCCC2)nc2c(N)ncnc21	8.05%	
COc1ccc(S(=O)(=O)NC(C)C)cc1C(=O)NC1CCCCC1	-13.1%	
O=S(=O)(NCc1ccccc1Br)c1ccccc1Br	-12.7%	
COc1ccc2nc(N3CCN(C(=O)c4ccc([N+](=O)[O-])o4)CC3)sc2c1		0.738 µM (active)
O=C(NCCCn1ccnc1)c1cc2c(s1)CCCC2	13.7%	
Cn1nnnc1SCC(=O)Nc1nc2ccccc2s1	13.8%	
O=C(CN1C(=O)NC2(CCCCC2)C1=O)NCCc1c[nH]c2ccccc12	-0.132%	
CN(C(=O)COc1ccccc1)c1nnc(-c2ccncc2)s1		4.15 µM (active)
Cc1c(C(=O)N/N=C/c2ccccc2)[nH]c2c([N+](=O)[O-])cccc12	0%	
CCN(CC(=O)Nc1c(F)cccc1F)C(=O)C1CCC1	12.3%	
Cc1ccc2cc(C#N)c(NCCNC(=S)NCCCN3CCOCC3)nc2c1	31.8%	
COc1ccc(CN2CCCC(C(=O)c3ccc(Cl)cc3)C2)cc1Cn1cncn1 (stereo not given)		10.4 µM (active)
OC(COc1ccc(F)cc1Cl)CN1CCc2ccccc2C1 (stereo not given)	5.53%	
CC(NC(=O)c1cc2cc(Cl)ccc2oc1=N)c1ccccc1 (stereo not given)	-10.9%	
CCc1c(C)[nH]c(=S)c(C#N)c1C		3.29 µM (active)
NC(=O)C1CCN(C(=O)c2ccc(F)c(S(=O)(=O)N3CCOCC3)c2)CC1	6.45%	
CC(C)Cn1c(N)c(C(=O)COC(=O)C2CCCN2C(=O)c2cccs2)c(=O)n(C)c1=O (stereo not given)	2.49%	
Cc1ccc(C)c(-n2c(SCC(=O)O)nc3sc4c(c3c2=O)CCCC4)c1	-7.37%	
CC(=O)Oc1ccccc1C1=NN(C(C)=O)C(c2ccccc2)C1 (stereo not given)	-5%	
O=C(CN(C(=O)CNC(=O)c1cccs1)c1cccc(F)c1)NC1CCCCC1	8.81%	
CCOc1cc(/C=N/NC(=O)c2cccc(S(=O)(=O)N3CCOCC3)c2)ccc1OCC(=O)N(C)C	3.33%	
COc1ccc2c(c1)N(C)/C(=C1/SC(=S)N(NC(C)=O)C1=O)S2	0%	

Structure (SMILES)	activity change, negative = inhibition	Potency
CCCCn1c(N)c(N(CC(C)C)C(=O)C2CSC3(C)CCC(=O)N23)c(=O)[nH]c1=O (stereo not given)	-3.49%	
C=CCOc1ccccc1NC(=O)CN1C(=O)CNC1=O	15.9%	
O=C(CN1CCCCC1)Nc1ccccc1Cl	15.1%	
CC(NC(=O)COc1ccc(-c2ccccc2)cc1)C1CCCO1 (stereo not given)	38.1%	
COc1cc(NC(=O)NCC2CCN(Cc3ccc(C)cc3)CC2)cc(OC)c1OC		10.4 µM (active)
CCOc1ccc(CN2CCN(Cc3ccc4cc(F)ccc4n3)CC2CCO)cc1 (stereo not given)		13.1 µM (active)
Cc1ccc(NC(=O)NCC(c2cccnc2)N2CCOCC2)cc1 (stereo not given)	11.9%	
CCc1cccc(C)c1NC(=O)COC(=O)CNC(=O)c1cccs1	34.6%	
Cc1ccc(OCCCCN2CCCCC2)c(Br)c1	-19.8%	
COc1ccc2c(c1)c(C(=O)N/N=C/c1cccs1)c(C)n2C	-10.9%	
CC(=O)Nc1ccc(/C=C/C(=O)c2ccccc2)cc1	67.7%	
O=C(NCc1ccco1)c1ccc(CS(=O)(=O)Cc2ccc(F)cc2)o1		8.28 µM (active)
C=CCn1c(COc2ccccc2)nnc1SCC(=O)NCC(=O)OCC	4.6%	
Cc1cccc(C(=O)N2CCN(S(=O)(=O)N3CCCCC3)CC2)c1	30.2%	
COc1ccc(OCc2cc(C(=O)N3CCCC3)no2)c2ccccc12	-11.2%	
Cc1snc(SCc2c(F)cccc2Cl)c1C#N	7.68%	
COc1cc(NC(=O)CCNC(=O)Cn2ccc3ccccc3c2=O)cc(OC)c1OC	-20.8%	
Cc1ccc(NS(=O)(=O)c2cn(C)c(=O)n(C)c2=O)c(C)c1	-6.8%	
O=C(Cc1cccs1)N/N=C/c1ccc(OCc2ccccc2)cc1		11.7 µM (active)
COc1cc(OC)c2ccc(=O)oc2c1C(CCN1CCN(c2ccccc2)CC1)c1ccc2c(c1)OCO2 (stereo not given)		9.28 µM (active)
COc1ccc(CCNc2nc(C)cc(C)n2)cc1OC	0%	
